# Screening data deposited in PubChem BioAssay by National Center for Advancing Translational Sciences (NCATS).
# MCF10A rereplic: DNA re-replication induction in MCF 10a cells; MCF 10A DNA re-replication, Hoechst nuclear intensity, 48 h; Potency, µM (highest dose often 46.1 µM), for inactives: at the top dose activity, positive = re-replication, hits mostly activators; actives 2.9% (n = 350,000); AID 624296; note: % of control where 0% means no effect; nearly all actives have a fitted effect of over 50% in size
# SW480 rerep: DNA re-replication induction in SW480 cells; AID 624297; Potency, µM (series often up to 46.1 µM), for inactives: top-dose re-replication activation, most hits filed as activators; actives 1.8% (n = 340,000); SW480 DNA re-replication, Hoechst DNA content imaging, 48 h; note: % of control where 0% means no effect; nearly all actives have a fitted effect of over 55% in size
#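 DNA re-replication was detected as more nuclei of elevated Hoechst intensity after 48 hr exposure to compound (23 nL pinned per well of 250 cells).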
# KB-3-1 cytotox: KB-3-1 parental cell cytotoxicity | actives 1.4% (n = 400,000) | KB-3-1 viability, CellTiter-Glo ATP luminescence, 72 h | AID 1347075 | Potency, µM (top dose mostly 46.1 µM), hits mostly cytotoxic; note: % is set by controls: 0 for no effect and ±100 for the full control effect; nearly all actives have a fitted effect of over 60% in size
#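 72 h, 37 °C compound treatment of KB-3-1 parental cells; CellTiter-Glo added, 10 min, luminescence read. Data corrected against DMSO-only plates and normalized before curve fitting.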
# KB-V1 cytotox: KB-V1 MDR subline cytotoxicity; KB-V1 MDR cells viability, CellTiter-Glo, 72 h; Potency, µM (top dose mostly 46.1 µM), hits mostly cytotoxic; actives 3.4% (n = 400,000); note: % is set by controls: 0 for no effect and ±100 for the full control effect; nearly all actives have a fitted effect of over 60% in size
#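 Cells of the MDR subline KB-V1 are plated, dosed with compound at multiple concentrations, and incubated 72 h at 37 degrees C; CellTiter-Glo is then added and luminescence read after 10 min.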
# ELG1 repair inh: inhibitors of ELG1-dependent DNA repair in HEK293T cells | Potency, µM (doses to about 46.1 µM), without a hit: top-dose activity change, negative = inhibition, actives largely listed as inhibitors | HEK293T ELG1-luciferase reporter, luminescence, 16 h; DNA damage induced by 5-fluorouridine | AID 504467 | actives 2.3% (n = 330,000); note: % is set by controls: 0 for no effect and ±100 for the full control effect; nearly all actives have a fitted effect of over 55% in size
#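 In this reporter screen, reduction of luminescence relative to DMSO vehicle indicated activity. Compounds and 5-fluorouridine were added together to 2,000 cells per well, incubated for 16 hr at 37 °C, then developed with ONE-Glo.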
# Numbers without * were called inactive; i = inactive; ? = inconclusive; · = no result shown; [ ] = another dose, or the depositor's remark. An excerpt weighted towards active compounds, which were near 8.2% of everything screened. Calls come from the whole dose curve; as a rule, active = well fitted curve in the direction sought with a large enough effect; inconclusive = small, poorly fitted or top-dose-only effect, or another doubt; inactive = no such curve, though single readings can be large; an effect the other way counts as inactive or inconclusive. Potency is the fitted concentration of half-maximal effect.
SMILES,MCF10A rereplic,SW480 rerep,KB-3-1 cytotox,KB-V1 cytotox,ELG1 repair inh
CCCN(S(=O)(=O)c1ccccc1F)S(=O)(=O)c1ccccc1Br,21µM*,?,i,i,-8%
CCCC(=O)N1CCC1(C)C(=O)NS(=O)(=O)c1ccc(OC)cc1 (stereo unspecified),·,·,i,i,·
O=S(=O)(Nc1cccc(-c2ccc(N3CCCCC3)nn2)c1)c1cccs1,·,·,i,?,·
Cc1ccc(NS(=O)(=O)c2ccc(C(=O)N3CCN(S(=O)(=O)c4ccccc4)CC3)cc2)cc1,7%,26µM*,?,?,?
Cc1cccc(NC(=S)N(CCCN2CCOCC2)Cc2cn(C)c3ccccc23)c1,?,?,?,i,?
COc1ccc2nc(-c3ccccc3)[nH]c(=O)c2c1,-1%,-6%,i,i,·
N=c1c(C(=O)NCC2CCCO2)cc2c(=O)n3ccccc3nc2n1Cc1ccc(F)cc1 (stereo unspecified),9.2µM*,18µM*,i,i,-13%
Cc1ccc(NC(=O)c2cc3cc(OC(F)(F)F)ccc3[nH]2)cc1,0%,-27%,i,i,-31%
COc1ccc(N2CC(C(=O)N3CCOCC3)CC2=O)cc1 (stereo unspecified),-14%,-8%,i,i,22%
Cn1c(-c2ccccc2)c[n+]2c1-c1ccccc1C2,1%,0%,?,i,9%
COC(=O)[C@]12CCCCC=C1N(Cc1ccc(Cl)cc1Cl)C(=O)[C@H](CC(=O)NCc1cccc(C(F)(F)F)c1)C2,·,·,i,i,·
CC(C)C[C@@H](CSc1ccccc1)N1CCN(CC(C)C)CCC1=O,20%,4%,i,?,?
CCCN1C(=O)c2[nH]nc(-c3ccccc3O)c2C1c1ccc(OCc2ccccc2)c(OC)c1 (stereo unspecified),·,·,21µM*,?,·
COc1ccc2c(C)c(CC(=O)N3CCN(C(=O)C4COc5ccccc5O4)CC3)c(=O)oc2c1C (stereo unspecified),?,16µM*,i,i,?
COC(=O)c1c(C)oc2ccc(N(C(=O)c3ccncc3)S(=O)(=O)c3ccc(Br)cc3)cc12,·,·,i,i,·
CCCCC1(CC(=O)OCC)C(=O)N(c2ccccc2)N(c2ccccc2)C1=O,6%,17%,i,4.6µM*,-3%
CC(C)(C)OC(=O)N1CCC(NC(=O)c2nc[nH]c2C(=O)NC2CCN(C(=O)OC(C)(C)C)CC2)CC1,?,31%,i,?,?
COc1ccc(Nc2cc(C)nc3ccc(OC)cc23)cc1,23%,17%,i,?,-31%
COc1ccc(CCNC(=S)Nc2ccccc2)cc1,4%,-1%,i,i,?
COc1cc(C(=O)NCCOc2ccccc2)cc(OC)c1OC,2%,0%,i,?,3%
COc1ccc2cc(C#N)c(SCC(=O)N3CCCC3)nc2c1,3%,1%[9.22 µM],?,?,6%
Cc1nc(SCC(=O)NCc2ccc3c(c2)OCO3)nc(C)c1C,25%,-8%,i,i,14%
O=C(Nc1ccccc1)N1CCSc2cc(Cl)ccc21,7%,0%,i,i,?
OC(c1ccccn1)(c1ccccn1)c1ccccn1,?,?,i,10µM*,26%
CC1CCCN(C(=O)c2ccc(NC(=O)CC3SC(N4CCCC4)=NC3=O)cc2)C1 (stereo unspecified),-2%,-5%,i,?,20%
SMILES,MCF10A rereplic,SW480 rerep,KB-3-1 cytotox,KB-V1 cytotox,ELG1 repair inh
COc1ccc2nc3c(cc2c1)c(NC(=O)c1cccs1)nn3CC(C)C,?,16%,?,?,?
COc1ccc(N2C(=O)CC(S/C(N)=N/N=C/c3ccnc4ccccc34)C2=O)cc1 (stereo unspecified),·,·,·,·,11%
COc1ccc(OC)c(NC(=O)c2sc3ncnc(N4CCN(c5ccccn5)CC4)c3c2C)c1,4%,-8%,i,i,2.6µM*
CCN(CC)S(=O)(=O)c1cccc(NC(=O)COc2ccc(Cl)cc2Br)c1,16%,13%,?,21µM*,?
Nc1nc2nc(-c3ccc(Cl)cc3)cc(C(F)(F)F)n2n1,?,13µM*,i,i,?
CCOc1ccccc1NC(=O)CC1Nc2cc(C)c(C)cc2NC1=O (stereo unspecified),18µM*,?,i,?,?
COC(=O)c1ccc(Oc2nc(Nc3ccc(C)c(C)c3)nc(N(C)C)n2)cc1,3%,?,i,i,21µM*
CCc1cc(C(=O)N/N=C/c2ccc(O)cc2)c2ccccc2n1,23µM*,?,?,i,-14%
C/C=C1\NC(=O)[C@H](CC(N)=O)N(C)C(=O)C([C@@H](C)O)NC(=O)C(CCCc2ccc(OC)cc2)NC(=O)[C@H](C(C)C)NC(=O)/C(=C\C)NC(=O)[C@H](O)[C@@H](C[C@@H](O)CCCCCCC)NC(=O)[C@H](C)NC(=O)CN(C)C(=O)[C@H](CCC(N)=O)NC1=O (stereo partly specified),18µM*,?,16µM*,i,·
O=C(CCCCCN1C(=O)[C@@H]2Cc3ccccc3CN2C1=O)Nc1cccc(F)c1,11%,-2%,i,?,?
COc1ccccc1C(=O)Nc1ccc(Oc2nnc(-c3ccc(C)cc3)c3ccccc23)cc1,4%,4%,i,i,?
Cc1c(/C=C/C(=O)c2cccs2)cnn1C,21µM*,?,i,i,?
COCCN(CC(=O)NC1CCCCC1)C(=O)/C=C/C(=O)c1ccc(OC)cc1O,6.5µM*,?,18µM*,?,16%
COc1cc(OC)c(C2=Nc3ccc(Br)cc3C(c3ccccc3)N2CC(=O)NN)cc1OC (stereo unspecified),2.9µM*,-9%,i,i,9%
O=C(O)c1ccc(S(=O)(=O)/N=C2\C=C(Nc3ccccc3F)C(=O)c3ccccc32)cc1,1.5µM*,6.5µM*,?,?,?
COc1ccc(-c2cc(C(F)(F)F)n3nc(C(=O)NCCCn4ccnc4)cc3n2)cc1,13µM*,?,i,i,?
